# Compound activity (PubChem BioAssay)
# SMN2 splice enh: SMN2 splice variant enhancement; HEK293 SMN2-luciferase splicing reporter, luminescence, 30-36 h; Potency, µM (series often up to 46.1 µM), without a hit: at the top dose activity change, positive = activation, usual class: activators; actives 2.8% (n = 210,000); also: % of control where 0% means no effect; nearly all actives have a fitted effect of over 55% in size
#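 HEK293 cells carry an SMN2 […]–luciferase reporter in which exon 7 inclusion puts luciferase in frame. Cells were plated 10-12 h before compound addition, then incubated 30-36 h at 37C. ONE-Glo luminescence was read; sodium butyrate at 4.5 mM final served as control.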
# FLuc counter: firefly luciferase modulation, counter-screen for miR-21 project. P08659. purified FLuc, Km substrates, luminescence inhibition. Potency, µM (top dose mostly 57.5 µM), inactives show top-dose activity change, negative = inhibition, actives largely listed as inhibitors. actives 6.9% (n = 360,000). AID 588342;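 also: plate controls were vehicle for no effect and reference inhibitor for full effect; nearly all actives have a fitted effect of over 55% in size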
# Target sequence (P08659 whole entry, looked up): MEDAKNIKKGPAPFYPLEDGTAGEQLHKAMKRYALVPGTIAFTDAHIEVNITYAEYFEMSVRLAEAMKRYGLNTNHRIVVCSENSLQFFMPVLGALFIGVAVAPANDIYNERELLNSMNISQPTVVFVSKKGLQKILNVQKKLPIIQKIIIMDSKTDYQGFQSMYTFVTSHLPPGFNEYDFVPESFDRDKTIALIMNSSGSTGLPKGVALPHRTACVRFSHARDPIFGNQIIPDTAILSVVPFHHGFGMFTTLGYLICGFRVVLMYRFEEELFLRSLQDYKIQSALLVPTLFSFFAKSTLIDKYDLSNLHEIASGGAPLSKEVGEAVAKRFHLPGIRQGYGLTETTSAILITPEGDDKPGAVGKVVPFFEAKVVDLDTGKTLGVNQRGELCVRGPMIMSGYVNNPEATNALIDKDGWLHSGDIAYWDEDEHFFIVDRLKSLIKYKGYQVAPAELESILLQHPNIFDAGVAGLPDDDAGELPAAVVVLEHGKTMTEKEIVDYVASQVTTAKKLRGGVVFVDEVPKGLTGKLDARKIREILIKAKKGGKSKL
#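 Purified P. pyralis luciferase, 10 nM final, with Km-level 10 uM D-luciferin and 10 uM ATP in 50 mM Tris acetate pH 7.5, 10 mM Mg acetate, 0.01% Tween-20, 0.05% BSA; 6-point qHTS titration about 60 µM downward; luminescence read.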
# NPC1 prom act: activates the NPC1 promoter; Huh7 NPC1 promoter luciferase reporter, 24 h; Potency, µM (highest dose often 9.22 µM), inactives show at the highest dose activation, hits mostly activators; actives 2.4% (n = 320,000); AID 485313; also: % of control where 0% means no effect; nearly all actives have a fitted effect of over 60% in size
#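 Cells: Huh7 expressing luciferase under the NPC1 promoter, 1500/well. Seeded 2 h, compound added, incubated 24 h at 37 °C. Luciferase reagent, 10 min ambient, then luminescence.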
# KinaseGlo FLuc: Kinase-Glo luciferase inhibition (counter-screen); Potency, µM (top dose mostly 38.3 µM), inactives show at the top dose activity change, negative = inhibition, hits mostly inhibitors; Kinase-Glo luciferase, ATP luminescence, 8 min; AID 1379; actives 0.28% (n = 200,000); also: % is scaled to controls: 0 for no effect and ±100 for the full control effect; nearly all actives have a fitted effect of over 60% in size
#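 Compounds were added to a substrate mix at pH 7.2 (50 mM imidazole, 10 uM ATP, within the enzyme's linear range), followed by Kinase-Glo detection reagent; luminescence was measured after 8 minutes at ambient temperature.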
# ELG1 genotoxic: inducers of genotoxicity in HEK293T ELG1-luciferase cells | actives 1.3% (n = 330,000) | HEK293T ELG1-luciferase reporter, luminescence, 16 h | Potency, µM (highest dose often 46 µM), without a hit: top-dose activity change, positive = activation, most hits filed as activators; also: % of control where 0% means no effect; nearly all actives have a fitted effect of over 60% in size
#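 Cells (2,000/well) expressing the ELG1-luciferase fusion are dosed by pin tool and kept 16 hr at 37 °C, 5% CO2. Signal comes from ONE-Glo luciferase reagent after 30 min at room temperature.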
# Rab9 prom act: activates the Rab9 promoter. Huh7 Rab9 promoter-luciferase reporter, luminescence, 24 h. Potency, µM (titrated, usually from 9.22 µM), without a hit: at the highest dose activation, negative = inhibition, actives largely listed as activators. actives 2.8% (n = 320,000). AID 485297; also: % of control where 0% means no effect; nearly all actives have a fitted effect of over 60% in size
#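 Using Huh7 cells stably transfected with Rab9 promoter–luciferase, compounds were incubated 24 h at 37 °C, 5% CO2; luciferase luminescence was read 10 min after reagent addition.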
# Active calls of the source: *; ? = inconclusive; nt = not tested or not shown; [ ] = another dose, or the depositor's remark. Sampled rows, rich in hits. Any-hit rate of the full collection: about 7.5%. Calls follow the shape of the dose curve; as a rule, active = well fitted curve in the direction sought with a large enough effect; inconclusive = small, poorly fitted or top-dose-only effect, or another doubt; inactive = no such curve, though single readings can be large; an effect the other way counts as inactive or inconclusive. Potency is read from the fitted curve at half-maximal effect.
SMILES,SMN2 splice enh,FLuc counter,NPC1 prom act,KinaseGlo FLuc,ELG1 genotoxic,Rab9 prom act
Cc1nc2ccc(NC(=O)CCC3CCCC3)cc2s1,nt,12µM*,?,nt,?,?
Cc1ccc(Cl)cc1N1CCN(C(=O)c2cccn2-c2nnc(N3CCCC3)s2)CC1,nt,0%,nt,nt,nt,nt
Oc1ccc(O)c(Cc2nc3ccccc3s2)c1,0%,?,-9%,-4%,-3%,-3%
Cc1ccc2nc(-c3ccc(Cl)c(NC(=O)COc4ccc([N+](=O)[O-])cc4)c3)oc2c1,16%,-9%,nt,nt,nt,nt
CCOc1ccccc1CNC(=O)c1oc2c(c1C)-c1[nH]ncc1CC2,nt,2%,nt,nt,nt,nt
CCc1c(-c2ccccc2)nc2sc3c(c2c1N)CCCC3,nt,1.7µM*,26%,nt,-4%,?
Clc1ccc(OCCn2cnc3ccccc32)c(Cl)c1,21%,27µM*,?,-1%,?,?
N/C(=N\OC(=O)c1cc(Cl)ccc1Cl)c1ccccn1,5µM*,1.5µM*,?,-13%,?,5µM*
O=C(COC(=O)c1ccccc1)NC1CCCC1,nt,17µM*,-3%,nt,9%,-8%[1.84 µM]
O=C(/C=C/Nc1ccc(Oc2ccccc2)cc1)c1ccco1,nt,0.85µM*,0.63µM*,?,?,0.71µM*
O=C(Nc1c(C(=O)O)oc2ccccc12)c1ccc(C(F)(F)F)cc1,nt,9.5µM*,nt,nt,nt,nt
Cc1ccc(C(=O)Nc2ccc3oc(-c4ccc(C(C)(C)C)cc4)nc3c2)cc1,0%,?,nt,nt,nt,nt
CCOC(=O)c1cc(-c2ccccc2)n(CCC(=O)NCCc2ccccc2)c1C,nt,-2%,nt,nt,nt,nt
Cn1cc(C(=O)c2ccccc2)cc1-c1nc2ccccc2n1C,-10%,-10%,0%,-3%,-17%,-6%
Cc1ccc(CNC(=O)CN(c2ccc(Cl)cc2Cl)S(=O)(=O)c2ccccc2)cc1,-14%,-13%,nt,nt,nt,nt
CC(C)N(c1ccccc1)c1ccc(NC(=O)COC(=O)CCN2C(=O)c3cccc([N+](=O)[O-])c3C2=O)cc1,-4%,7%,-5%,-1%,-2%,1%
Cc1csc(NC(=O)c2ccc3ccccc3n2)n1,nt,1.1µM*,0.5µM*,nt,?,1.1µM*
O=C(O)c1cccnc1SCc1cn2cc(Br)ccc2n1,-1%,24µM*,0%,6%,-2%,-4%
C/C(=C\C(=O)c1ccc(C)o1)Nc1ccc(C(=O)O)cc1C,30%,9.5µM*,1%,3%,11%,-4%
CC(C)N1CCc2c(sc(NC(=O)c3ccc4ccccc4c3)c2C(N)=O)C1,nt,6µM*,-4%,nt,9%,2%
COc1ccc(NS(=O)(=O)c2ccc(NC(=O)N3CCCC3)cc2)cc1,nt,-7%,nt,nt,nt,nt
C/C(CC(=O)Nc1ccccn1)=N\NC(=O)c1ccccc1O,nt,17µM*,1%,nt,16µM*,2%
CC1(C)CC(=O)c2cc(-c3nc(-c4ccc(Cl)cc4)cs3)c(=O)n(-c3cccc(F)c3)c2C1,0%,-6%,nt,nt,nt,nt
COc1ccc(OC)c(NC(=O)c2c(N3CCCC3=O)c3cc(OC)ccc3n2C)c1,nt,-10%,nt,nt,nt,nt
O=C(CSc1ccccn1)Nc1ccc(NC(=O)CSc2ccccn2)cc1,-1%,-9%,-5%,-2%,2%,0%
SMILES,SMN2 splice enh,FLuc counter,NPC1 prom act,KinaseGlo FLuc,ELG1 genotoxic,Rab9 prom act
Nc1ccccc1Nc1ccccc1,16%,-6%,-5%,4%,-10%,0%[1.84 µM]
Cc1ccc2c(c1)/C(=N/OC(=O)c1ccc(F)cc1)CCS2,6%,6µM*,-2%,-7%,-3%,2%
CN(C)S(=O)(=O)c1ccc2c(c1)N(CC(=O)NCc1ccccc1)C(=O)C1CCCCN21 (stereo unspecified),nt,-2%,nt,nt,nt,nt
O=C(Nc1ccccc1)N1CCCc2ccccc21,14%,-14%,0%,-1%,5%,-1%
O=C(NCCCCN1CCCC1)c1ccc(Cc2nc3ccccc3[nH]2)cc1,nt,nt,nt,1%,nt,nt
CCCc1cc(=O)[nH]c(SCC(=O)Nc2ccc(C)cc2)n1,8%,-9%,-1%,-1%,2%,-1%
Nc1ccc(-c2nnc(-c3ccc(N)cc3)o2)cc1,nt,3.4µM*,3.5µM*,nt,16µM*,3.5µM*
COc1cccc(/C=C2/C(=O)NN(c3ccc(C)c(C)c3)C2=O)c1,nt,?,3%,nt,13%,-1%
COC(=O)c1ccc(NC(=O)CC2Nc3cc(C)c(C)cc3NC2=O)cc1 (stereo unspecified),-1%,-18%,nt,nt,nt,nt
Cc1cc(C(=O)N/N=C/c2ccccn2)n[nH]1,3%,?,10%,-6%,12%,23%
CC(C)(C)OC(=O)N1CCC(c2c(C(=O)NCc3ccccn3)cnn2-c2ccccc2)CC1,nt,-6%,nt,nt,nt,nt
CCC1CCC(NC(=O)Nc2cccc(OC)c2)CC1 (stereo unspecified),nt,4.8µM*,4µM*,-2%,?,1.3µM*
COCCOC(=O)c1c(C)oc2ccc(OCc3ccccc3)cc12,-7%,-20%,-1%,-1%,-1%,-2%
Cc1cc(O)c(C(=O)/C=C/c2ccc(Cl)cc2)c(=O)o1,nt,2.1µM*,20%,nt,2%,-3%[1.84 µM]
CCC(C)n1c(/C=C/c2ccccc2)nc2ccccc21 (stereo unspecified),13%,12µM*,-2%,1%,0%,3%
N#C/C(=C\c1ccc(OC(=O)c2ccc(Br)s2)cc1)c1nc2ccccc2[nH]1,13µM*,-4%,?,-2%,18%,?
Cc1ccc2oc(-c3ccc(C)c(NC(=O)/C=C/c4ccc(Cl)cc4)c3)nc2c1,20%,12µM*,nt,nt,nt,nt
CC1(C)CC(=O)C(N=Nc2ccc(Br)cc2)=C(O)C1,nt,3.4µM*,-2%,nt,10µM*,15%
Cc1ccc(-n2c(SCC(=O)NCc3ccc(F)cc3)nc3c([nH]c4ccccc43)c2=O)cc1,nt,-4%,nt,nt,nt,nt
C=CCn1c(SCc2c(C)noc2C)nc2cc(C(=O)O)ccc2c1=O,20%,8%,-22%,-3%,?,-20%
O=C(Nc1ccccn1)c1ccc2ccccc2c1O,nt,21µM*,3.2µM*,nt,23%,3.2µM*
Cc1ccc(-c2cn(-c3ccccc3F)c(=S)[nH]2)cc1,nt,?,?,nt,15%,3.2µM*
CCOCC(=O)Nc1ccc2c(c1)OCCO2,?,?,?,-7%,?,3.2µM*
COc1cc2nc(NCCc3cccc(C)c3)n3nc(-c4ccccc4)nc3c2cc1OC,9%,4%,nt,nt,nt,nt
O=C(O)c1cc(NC(=O)C2CCCO2)cc(C(=O)O)c1 (stereo unspecified),nt,2%,-2%,nt,3%,0%
